Consider 104 compounds from PubChem BioAssay AID504832 (National Center for Advancing Translational Sciences (NCATS), 2011).

About 18,000 (5.8%) of roughly 310,000 compounds were called active. Roughly 22% stayed inconclusive and do not appear here. Calls come from the whole dose curve; as a rule, active = well fitted inhibition curve with a large enough effect; inconclusive = small, poorly fitted or top-dose-only effect, or another doubt; inactive = no such curve, though single readings can be large or run the other way. What follows is part of a selection rich in actives, with near analogues and random picks from the rest. Where a call stands in place of a potency, no number is given.
Potency is the fitted concentration of half-maximal effect.

The assay is described as follows: Primary qHTS for delayed death inhibitors of the malarial parasite plastid, 48 hour incubation. To be noted: P. falciparum luciferase growth in erythrocytes; series mostly up to 28.7 µM. From the text:
The goal of this screen is to discover new antimalarial compounds that act by inhibiting the development of the apicoplast in the malarial parasite Plasmodium falciparum. The biochemical processes that make this organelle essential for erythrocytic stage parasites are not well understood. However, antibiotics such as azithromycin and tetracycline, which target the apicoplast translational machinery, have a potent antimalarial effect.
We have developed a cell-based assay that measures parasite growth based on the expression of an integrated copy of a firefly luciferase reporter. To detect small molecules that cause this "delayed death" phenotype, erythrocytes infected with the luciferase-expressing parasites were incubated with compounds for either one or two generations, corresponding to 48 and 96 hours, respectively. Compounds that inhibit parasite growth in the second generation, but not the first, should be enriched in antimalarials that target the apicoplast. Growth inhibition is detected by a decrease in luciferase activity.
Assay Provider: David Fidock and Eric Ekland, Columbia University
Keywords: NIH Roadmap, MLPCN, MLI, MLSMR, qHTS, NCGC, qHTS, malaria, luciferase, viability
Four microliters of culture medium (RPMI 1640 with 0.5% w/v Albumax (GIBCO), 24 mM sodium bicarbonate and 10 ug/mL gentamycin) were dispensed by a Multi-drop Combi into white solid 1536-well plates (Grenier) and 23 nL compound was added by a pin tool. Four microliters of infected erythrocytes (2% hematocrit, 0.1% parasitemia final concentration) in culture medium were dispensed and the plates incubated for 48 hours at 37 C in 5% CO2. Two microliters of luciferase detection reagent was added and luminescence was detected by a ViewLux (PerkinElmer) reader.
(In general: In qHTS, concentration-response curves come from the screen itself.)
Take `CCC(c1nnc(SCC(=O)NNC(=O)c2ccccc2)n1Cc1ccccc1)N(C)C` (centres undefined): the Potency entry was “inactive”. For the compound `CCOC(=O)c1ccc(NC(=O)c2nc[nH]c2C(=O)N[C@@H](CCCCNC(=O)OC(C)(C)C)C(=O)OC(C)(C)C)cc1`, the Potency was 6.57 µM (active). With `CCCn1c(N)c(C(=O)CSc2nnc(-c3cccnc3)n2-c2ccc(C)cc2C)c(=O)[nH]c1=O`, the Potency was 9.28 µM (active). For `COc1ccccc1NC(=O)CSc1nc2sc3c(c2c(=O)n1-c1ccccc1)CCN(C)C3`, the Potency is 1.65 µM (active). Still for that read-out and setting: with `O=C(COC(=O)c1cc(=O)[nH]c2ccccc12)NCc1cccc(Cl)c1` the entry was “inactive”.

In the case of `COc1cccc(CNC(=O)CCCC(=O)Nc2cccc([N+](=O)[O-])c2)c1`, the Potency entry was “inactive”. The same measure, in the same setting: the same measure for `S=C(NCCc1ccccc1)Nc1ccccc1`: “inactive”. Turning to `Cc1ccc(NC(=O)CN2CCc3ccccc3C2)cc1C`, the Potency entry is “inactive”.

Consider `CCOC(=O)N1CCN(S(=O)(=O)c2cc(Br)cc3c2N(C(=O)C2CC2)CC3)CC1`, for which the Potency result was “inactive”. Regarding `Cc1ccc(C)c(NC(=S)NCC(c2cccnc2)N2CCOCC2)c1` (centres undefined), the Potency result was “inactive”. For the compound `Cc1ccccc1-c1nc(C#N)c(NCc2ccco2)o1`, the Potency entry is “inactive”. On the same count and under the same terms, the same measure for `O=C(CN1C(=O)S/C(=C\c2ccccc2Cl)C1=O)NC1C=CS(=O)(=O)C1` (centres undefined): “inactive”; for `Cc1cccn2c(=O)nc(SCC(=O)NCc3ccccc3Cl)nc12`: “inactive”; for `Cc1ccc(S(=O)(=O)N2CCC(C(=O)N[C@@H](C)C(=O)NCc3ccco3)CC2)cc1`: “inactive”. In the case of `CCOc1ccc(S(=O)(=O)Nc2ccc(OC)nc2)cc1`, the Potency entry is “inactive”. Same read-out and setting: with `CCNS(=O)(=O)c1ccc(CCC(=O)N2CCN(c3cc(Cl)ccc3C)CC2)cc1` the entry was “inactive”; with `Cc1ccc(NC(=O)OCCNC(=O)c2ccncc2)cc1`, “inactive”; with `CC1=CC(=Cc2sc3ccccc3[n+]2C)C=C(C)O1`, 0.928 µM (active). The same measure, in the same setting: with `COc1ccccc1C(=O)COC(=O)CNS(=O)(=O)c1ccc(NC(C)=O)cc1` the entry was “inactive”; with `CCN(CC)P(=O)(Oc1cccc(C)c1)N(CC)CC`, “inactive”; with `O=C(NCc1ccncc1)c1ccc(NS(=O)(=O)c2cccc([N+](=O)[O-])c2)cc1`, “inactive”. Consider `COC(=O)c1c(C)[nH]c(C(=O)/C=C/c2ccc(Cl)cc2)c1C`, for which the Potency was 4.65 µM (active).

Turning to `O=C(NCC1(N2CCCCC2)CCCCC1)c1ccc(NS(=O)(=O)c2ccc(F)cc2)cc1`, the Potency was 14.7 µM (active). Same read-out and setting: the same measure for `CCCCc1ccc(NC(=O)NCc2cccnc2)cc1`: “inactive”; for `COc1ccc(CCNC(=O)CN(C)S(=O)(=O)c2ccc3nc(C)sc3c2)cc1OC`: “inactive”; for `C=CCn1c(=O)c(C(=O)Nc2ncccc2O)c(O)c2ccccc21`: “inactive”. Same read-out and setting: the same measure for `CCCSc1nc2sc3c(c2c(=O)n1-c1ccc(OC)cc1)CCN(C)C3`: 7.38 µM (active).

On to `O=C(Nc1ccc(S(=O)(=O)N2CCCCCC2)cc1)c1c(F)cccc1F`, for which the Potency entry was “inactive”. The same measure, in the same setting: with `CCOC(=O)Cn1c(O)c(N=NC(=O)CNC(=O)Cc2ccccc2)c2ccccc21` the entry was “inactive”; with `CC1C(=O)N(Cc2ccccc2)c2ccccc2N1C(=O)c1ccccc1` (centres undefined), “inactive”; with `Cc1cccc(C(=O)Nc2nnc(S(=O)(=O)N3CCCCCC3)s2)c1`, “inactive”. As for `CCOC(=O)c1c(NC(=O)CSc2nnc(C)c(=O)[nH]2)sc2c1CCC2`, the Potency result was “inactive”. As for `O=C(Nc1cccc(OC(=O)N2CCCCC2)c1)N1CCOCC1`, the Potency is 10.4 µM (active). As to `Cc1ccccc1Nc1nnc(SCC(=O)c2cc3ccccc3o2)s1`, the Potency result was “inactive”.

On to `Cc1cccc(OP(=O)(Oc2cccc(C)c2)OC(c2ccccc2)C(F)(F)F)c1` (centres undefined), for which the Potency was 10.4 µM (active). With `CCc1ccc(NC(=O)CCNS(=O)(=O)c2cccs2)cc1`, the Potency result was “inactive”. The same measure, in the same setting: the same measure for `CCn1c(SC(C)C(=O)Nc2ccc(N3CCOCC3)cc2)nnc1-c1ccco1` (centres undefined): “inactive”; for `O=C(O)c1cccc2c1C(=O)N(C1CCCC1)C2`: “inactive”.

Regarding `O=C(NCc1cccs1)c1ccc(CS(=O)Cc2ccccc2Cl)o1` (centres undefined), the Potency result was “inactive”. On the same count and under the same terms, the same measure for `CC(C)(CNC(=O)CNC(=O)C1CCCCC1)N1CCOCC1`: “inactive”; for `CCC1(C)NC(=O)N(CC(=O)N2CCN(c3cccc(Cl)c3)CC2)C1=O` (centres undefined): “inactive”; for `Oc1ccc2ccccc2c1C=Nc1ccccc1`: “inactive”. Same read-out and setting: with `C=CCNC(=S)N/N=C/c1ccc(C)s1` the figure was 4.65 µM (active); with `CN(C)S(=O)(=O)c1ccc(C(=O)NCCN=C2NS(=O)(=O)c3ccccc32)cc1`, “inactive”. Same read-out and setting: with `O=C(O)c1ccc(OCC2CCCO2)cc1` (centres undefined) the entry was “inactive”; with `CN(CC(=O)Nc1ccc(Cl)cc1)CC(=O)Nc1cccc2ccccc12`, “inactive”; with `O=C(Oc1ccc2c(c1)CCC2)N1CCOCC1`, “inactive”.

In the case of `Cc1nn(-c2ccccc2)c(C)c1C(=O)OCC(=O)NC(=O)NC1CCCCC1`, the Potency entry is “inactive”.

For the compound `CS(=O)(=O)N(CC(=O)N1CCN(Cc2ccc3c(c2)OCO3)CC1)c1ccc2c(c1)OCO2`, the Potency result is “inactive”. As for `Cc1cc([N+](=O)[O-])ccc1NC1CCCC1`, the Potency result was “inactive”. In the case of `Cc1ccc(C(=O)NCCc2nnc(SCC(=O)Nc3cccc(C(=O)O)c3)n2C)cc1`, the Potency result is “inactive”.

For `OCC[C@H]1C[C@@H](O)[C@H](O)[C@@]2(OCCc3ccccc32)O1`, the Potency entry is “inactive”. On the same count and under the same terms, with `NC1=NC[C@@H](Cc2ccc(O)cc2)N1CC1CCCCC1` the figure was 6.57 µM (active). Still for that read-out and setting: the same measure for `Cc1c(C)c2c(OCC(=O)NCCCO)cc3c(c2oc1=O)CCC(C)(C)O3`: “inactive”; for `O=C(CN1C(=O)COc2ccccc21)NCCN1CCc2ccccc2C1`: “inactive”. The same measure, in the same setting: with `COc1ccc(-c2cc(C(=O)NC(Cc3c[nH]c4ccccc34)C(=O)O)c(C)o2)cc1OC` (centres undefined) the entry was “inactive”; with `Cc1ccc(-n2c(-c3ccc(Cl)cc3)n[nH]c2=S)cc1`, “inactive”.

For `CCC1(c2ccccc2)C(=O)NC(=O)N(C)C1=O` (centres undefined), the Potency was 16.9 µM (active). The same measure, in the same setting: with `COc1cccc(CNC(=O)COC(=O)CN2C(=O)NC3(CCCCC3C)C2=O)c1` (centres undefined) the entry was “inactive”; with `CCOC(=O)c1ccc(-c2ccc(C(=O)Nc3cccnc3)o2)cc1`, 2.62 µM (active). The same measure, in the same setting: the same measure for `COc1cccc2sc(N(CCCN(C)C)C(=O)C(c3ccccc3)c3ccccc3)nc12`: 13.1 µM (active). On to `Cc1cc(C)cc(OCC(=O)NCc2cc(C)nc3ccccc23)c1`, for which the Potency entry was “inactive”.

In the case of `Cc1ccccc1C(=O)Nc1ccccc1NC(=O)c1ccccc1C`, the activity change, negative = inhibition was 1.11% [at 0.00184 µM] (inactive). With `Cc1cccc(NC(=O)c2nc[nH]c2C(=O)NCC(=O)OCc2ccccc2)c1`, the Potency result is “inactive”. The same measure, in the same setting: the same measure for `O=C(COc1ccccc1Cl)N1CCCCCCC1`: “inactive”. On the same count and under the same terms, the same measure for `CCOCCCn1c(SCC(=O)Nc2cc(OC)ccc2OC)nc2ccccc2c1=O`: 5.86 µM (active); for `COc1ccc(C(=O)Nc2ccnn2C2CCN(Cc3ccncc3)CC2)cc1`: “inactive”. Same read-out and setting: with `COC(=O)[C@]1(C)CCC[C@@]2(C)C3CC[C@]4(OC(C)=O)C[C@@]3(CCC21)CC4=NO` (some centres undefined) the entry was “inactive”; with `CC1CCCN(CCCNC(=O)CN2C(=O)COc3ccc(S(=O)(=O)N4CCOCC4)cc32)C1` (centres undefined), “inactive”; with `COc1ccc(-n2c(SCC(=O)OC(C)C)nnc2-c2ccccn2)cc1`, “inactive”. For the compound `O=C(N[C@@H](Cc1c[nH]c2ccccc12)C(=O)O)OCC1c2ccccc2-c2ccccc21`, the Potency entry is “inactive”. The same measure, in the same setting: the same measure for `Cc1ccc(-c2nnc(SCC(=O)N/N=C/c3cccs3)n2-c2ccc(C)cc2)cc1`: “inactive”; for `O=C(NCCN1CCN(Cc2ccccc2)CC1)c1cc2c(=O)[nH]c3ccccc3c2s1`: 10.4 µM (active); for `COCCN1C=C2C(=O)C(C)(OC(=O)C3CCCC3)C(=O)C=C2C=C1c1ccsc1` (centres undefined): “inactive”. Still for that read-out and setting: the same measure for `O=C(CSc1ccc2nnc(-c3ccccc3)n2n1)N1CCCc2ccccc21`: 13.1 µM (active); for `COc1ccc(S(=O)(=O)N2CCCCC2)cc1Br`: “inactive”; for `CC(NC(=O)c1cc(=O)[nH]c2ccccc12)c1ccc(F)cc1F` (centres undefined): “inactive”. On the same count and under the same terms, the same measure for `O=C(O)c1ccccc1-c1ccccc1C(=O)Nc1ccccc1Br`: “inactive”. On to `CCNC(=O)NC(=O)C(C)OC(=O)c1cc(S(=O)(=O)N2CCCCCC2)ccc1OC` (centres undefined), for which the Potency entry is “inactive”. The same measure, in the same setting: the same measure for `CCN(CC(=O)Nc1c(F)cccc1F)C(=O)CN1c2cccc3cccc(c23)S1(=O)=O`: “inactive”. Consider `O=C(COC(=O)c1ccc2ncsc2c1)Nc1ccc(Cl)cc1`, for which the Potency entry is “inactive”. With `COc1cc(OC)cc(C(=O)NCC(=O)N2CCCCCCC2)c1`, the Potency result was “inactive”. The same measure, in the same setting: the same measure for `COc1cc(OC)nc(N/N=C(\c2ccccc2)c2ccncc2)n1`: 14.7 µM (active).

As to `Cc1c(C)c(C)c(S(=O)(=O)NCCc2ccccn2)c(C)c1C`, the Potency entry is “inactive”.

Consider `COCCOC(=O)C1=C(C)Nc2nc(C)nn2C1c1ccccc1` (centres undefined), for which the Potency entry is “inactive”.

Take `COc1ccc(NC(=O)C(=O)NCC(c2ccco2)N2CCc3ccccc3C2)cc1` (centres undefined): the Potency was 13.1 µM (active). On the same count and under the same terms, the same measure for `CC(=O)N/C(=C\c1ccccc1)C(=O)OC(C)C(=O)N(C)c1ccccc1` (centres undefined): “inactive”; for `CCOC(=O)c1c(NC(=O)CCC(=O)NCc2ccco2)sc2c1CCCC2`: “inactive”; for `Cc1cccc(NC(=O)c2cccc(C(=O)Nc3cccc(C)c3C)n2)c1C`: “inactive”. As to `COc1ccc(C)cc1NC(=O)CSc1nnc2ccc(-c3ccccn3)nn12`, the Potency entry is “inactive”. As for `CCC1Oc2ccccc2N(CC(=O)NCCCN2CCN(CC)CC2)C1=O` (centres undefined), the Potency result was “inactive”.

As to `Cc1cccc(C)c1NC(=O)N1CC(C)OC(C)C1` (centres undefined), the Potency result was “inactive”.

Turning to `O=C(CN1CCCSc2ccccc21)N1CCN(S(=O)(=O)c2ccccc2)CC1`, the Potency result was “inactive”.

`Cc1cccc(N2CCN(c3ccc(NC(=O)/C=C\C(=O)O)cc3)CC2)c1`: the Potency is 8.28 µM (active). On the same count and under the same terms, with `O=C(Nc1nnc(C2CC2)s1)c1cc(Cl)sc1Cl` the entry was “inactive”; with `COc1ccc([C@H]2CC(=O)C=C(/C=C/c3ccccc3)C2)cc1`, “inactive”; with `C[C@H](NC(=O)c1ccccc1Cl)C(=O)OCC(=O)N1CCN(c2ccccc2)CC1`, “inactive”.

With `O=C(Cc1cccs1)NCc1cccc(C(F)(F)F)c1`, the activity change, negative = inhibition was 0.71% [at 0.00184 µM] (inactive). For the compound `CC1CN(C(=S)Nc2ccccc2F)CC(C)O1` (centres undefined), the Potency entry is “inactive”. The same measure, in the same setting: with `COc1ccc(C(=O)N2CCCN(C)CC2)c(OC)c1` the entry was “inactive”; with `COc1ccc(CN2CCNC(=O)C2CC(=O)NCc2cn[nH]c2-c2ccccc2)c(F)c1` (centres undefined), “inactive”.

Regarding `COc1ccc(CN2CC(C(=O)NCCc3ccc(Cl)cc3)CC2=O)cc1` (centres undefined), the Potency entry was “inactive”. As for `O=C(O)c1ccccc1C(=O)Nc1nc(-c2ccccc2)cs1`, the Potency entry was “inactive”. The same measure, in the same setting: the same measure for `Cc1ccc(C)c(NC(=O)c2ccc3nccnc3c2)c1`: “inactive”.
